In assay [1] the target is Casein kinase I isoform gamma-2 (Homo sapiens) (UniProt P78368). As to conditions: at 1 µM.
In assay [2] the target is Casein kinase I isoform gamma-3 (Homo sapiens) (UniProt Q9Y6M4). Particulars: at 0.1 µM.
For assay [3] the target is unchanged. As to conditions: at 1 µM.
Assay [4] deals with Cyclin-dependent kinase 1 (Homo sapiens) (UniProt P06493). As to conditions: at 0.1 µM.
The target is the same in assay [5]. As to conditions: at 1 µM.
Assay [6] has as its target Cyclin-dependent kinase 2 (Homo sapiens) (UniProt P24941). Particulars: at 0.1 µM.
For assay [7] the target is unchanged. As to conditions: at 1 µM.
For assay [8] the target is unchanged. As to conditions: at 0.1 µM. This is another data set of the same source.
The target is the same in assay [9]. As to conditions: at 1 µM. The source holds these as a separate data set.
The target of assay [10] is T1, CDK3/Cyclin E (Homo sapiens) (UniProt P24864+Q00526). Particulars: at 0.1 µM.
T1 sequence (P24864 whole entry, looked up): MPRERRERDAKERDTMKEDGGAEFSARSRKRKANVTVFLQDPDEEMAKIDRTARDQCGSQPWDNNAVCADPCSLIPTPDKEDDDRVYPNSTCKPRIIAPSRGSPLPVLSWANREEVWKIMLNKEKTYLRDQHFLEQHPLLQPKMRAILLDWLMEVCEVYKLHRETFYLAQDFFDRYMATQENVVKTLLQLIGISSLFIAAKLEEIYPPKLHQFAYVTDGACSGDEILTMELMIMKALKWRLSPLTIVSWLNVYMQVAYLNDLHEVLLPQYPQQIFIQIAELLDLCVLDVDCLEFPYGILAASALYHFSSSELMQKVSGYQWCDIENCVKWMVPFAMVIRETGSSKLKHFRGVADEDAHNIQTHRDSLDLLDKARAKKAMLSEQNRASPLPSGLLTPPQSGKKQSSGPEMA
T1 sequence (Q00526 whole entry, looked up): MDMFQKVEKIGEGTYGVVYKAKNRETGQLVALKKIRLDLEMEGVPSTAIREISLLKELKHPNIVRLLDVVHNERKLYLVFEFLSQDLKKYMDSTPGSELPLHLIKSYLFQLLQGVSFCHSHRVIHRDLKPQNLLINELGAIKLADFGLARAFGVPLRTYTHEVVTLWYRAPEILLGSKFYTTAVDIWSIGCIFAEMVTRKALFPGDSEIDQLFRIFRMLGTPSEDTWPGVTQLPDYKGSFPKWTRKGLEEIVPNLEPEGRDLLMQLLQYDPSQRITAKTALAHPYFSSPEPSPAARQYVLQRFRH
In assay [11] the target is T1, CDK3/Cyclin E (Homo sapiens). As to conditions: at 1 µM.
Assay [12] has as its target Cyclin-dependent kinase 4 (Homo sapiens) (UniProt P11802). As to conditions: at 0.1 µM.
For assay [13] the target is unchanged. As to conditions: at 1 µM.
Assay [14] addresses Cyclin-dependent kinase 5 (Homo sapiens) (UniProt Q00535). Particulars: at 0.1 µM.
The target is the same in assay [15]. As to conditions: at 1 µM.
Assay [16] deals with Cyclin-dependent kinase 6 (Homo sapiens) (UniProt Q00534). Particulars: at 0.1 µM.
Cyclin-dependent kinase 6 (Homo sapiens), sequence (Q00534 whole entry): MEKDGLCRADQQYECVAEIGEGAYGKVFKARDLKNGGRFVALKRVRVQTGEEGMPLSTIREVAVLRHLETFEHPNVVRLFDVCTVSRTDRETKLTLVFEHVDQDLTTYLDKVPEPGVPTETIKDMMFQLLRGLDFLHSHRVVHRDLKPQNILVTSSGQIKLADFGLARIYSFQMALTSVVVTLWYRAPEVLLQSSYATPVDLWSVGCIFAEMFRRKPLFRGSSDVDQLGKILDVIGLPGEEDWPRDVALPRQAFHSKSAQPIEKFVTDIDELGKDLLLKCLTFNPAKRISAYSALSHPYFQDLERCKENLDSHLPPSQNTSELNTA
Assay [17] shares this target. Particulars: at 1 µM.
Assay [18] addresses Dual specificity protein kinase CLK2 (Homo sapiens) (UniProt P49760). As to conditions: at 0.1 µM.
Assay [19] has the same target. Particulars: at 1 µM.
The target of assay [20] is Dual specificity protein kinase CLK3 (Homo sapiens) (UniProt P49761). As to conditions: at 0.1 µM.
Dual specificity protein kinase CLK3 (Homo sapiens), sequence (P49761 whole entry, looked up): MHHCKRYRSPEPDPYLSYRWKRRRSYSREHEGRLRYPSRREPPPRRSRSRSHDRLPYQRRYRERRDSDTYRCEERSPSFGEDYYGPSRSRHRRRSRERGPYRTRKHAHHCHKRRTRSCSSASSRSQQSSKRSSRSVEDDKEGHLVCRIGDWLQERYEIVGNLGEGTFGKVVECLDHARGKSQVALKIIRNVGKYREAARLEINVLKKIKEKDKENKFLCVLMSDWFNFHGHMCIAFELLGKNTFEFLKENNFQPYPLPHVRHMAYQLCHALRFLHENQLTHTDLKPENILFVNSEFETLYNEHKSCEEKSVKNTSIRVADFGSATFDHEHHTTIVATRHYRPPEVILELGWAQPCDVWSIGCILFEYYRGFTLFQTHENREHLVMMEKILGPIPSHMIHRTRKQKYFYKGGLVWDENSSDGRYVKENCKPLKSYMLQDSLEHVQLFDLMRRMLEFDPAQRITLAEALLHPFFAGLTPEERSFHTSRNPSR

Structures are written as SMILES.

Cyclin-dependent kinase 5 (Homo sapiens), sequence (Q00535 whole entry, looked up): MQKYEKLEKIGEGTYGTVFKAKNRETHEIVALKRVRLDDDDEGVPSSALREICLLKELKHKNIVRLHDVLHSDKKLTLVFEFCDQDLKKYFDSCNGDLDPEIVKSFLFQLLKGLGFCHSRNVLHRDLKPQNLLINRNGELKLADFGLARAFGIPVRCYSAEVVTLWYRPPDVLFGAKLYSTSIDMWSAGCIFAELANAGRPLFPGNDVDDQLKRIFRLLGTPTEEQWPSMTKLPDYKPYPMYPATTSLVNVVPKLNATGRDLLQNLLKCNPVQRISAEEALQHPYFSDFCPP
Casein kinase I isoform gamma-2 (Homo sapiens), sequence (P78368 whole entry, looked up, canonical isoform): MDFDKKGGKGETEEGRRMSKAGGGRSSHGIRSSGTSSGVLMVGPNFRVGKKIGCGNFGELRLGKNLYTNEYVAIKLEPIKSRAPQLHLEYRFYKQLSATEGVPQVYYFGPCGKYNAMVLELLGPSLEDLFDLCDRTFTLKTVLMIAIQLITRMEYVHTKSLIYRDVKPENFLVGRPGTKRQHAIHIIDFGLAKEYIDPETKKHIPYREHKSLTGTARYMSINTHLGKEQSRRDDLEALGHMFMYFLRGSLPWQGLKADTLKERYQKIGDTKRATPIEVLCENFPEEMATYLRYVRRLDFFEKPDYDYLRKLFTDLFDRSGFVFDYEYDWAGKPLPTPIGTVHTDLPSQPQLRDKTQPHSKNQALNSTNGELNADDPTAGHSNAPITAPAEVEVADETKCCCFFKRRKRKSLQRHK
Casein kinase I isoform gamma-3 (Homo sapiens), sequence (Q9Y6M4 whole entry, looked up, canonical isoform): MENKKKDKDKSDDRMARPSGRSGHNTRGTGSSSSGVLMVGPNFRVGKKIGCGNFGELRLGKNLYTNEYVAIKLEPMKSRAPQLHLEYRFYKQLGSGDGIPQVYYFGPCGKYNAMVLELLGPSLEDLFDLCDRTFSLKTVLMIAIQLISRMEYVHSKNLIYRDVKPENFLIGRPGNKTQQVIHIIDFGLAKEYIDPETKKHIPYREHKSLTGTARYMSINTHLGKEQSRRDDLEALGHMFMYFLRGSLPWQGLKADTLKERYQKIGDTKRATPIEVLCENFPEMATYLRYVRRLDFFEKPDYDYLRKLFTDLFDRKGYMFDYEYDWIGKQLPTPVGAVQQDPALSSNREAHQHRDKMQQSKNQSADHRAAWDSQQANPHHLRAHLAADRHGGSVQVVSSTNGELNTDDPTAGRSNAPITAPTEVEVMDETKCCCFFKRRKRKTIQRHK
Dual specificity protein kinase CLK2 (Homo sapiens), sequence (P49760 whole entry, looked up): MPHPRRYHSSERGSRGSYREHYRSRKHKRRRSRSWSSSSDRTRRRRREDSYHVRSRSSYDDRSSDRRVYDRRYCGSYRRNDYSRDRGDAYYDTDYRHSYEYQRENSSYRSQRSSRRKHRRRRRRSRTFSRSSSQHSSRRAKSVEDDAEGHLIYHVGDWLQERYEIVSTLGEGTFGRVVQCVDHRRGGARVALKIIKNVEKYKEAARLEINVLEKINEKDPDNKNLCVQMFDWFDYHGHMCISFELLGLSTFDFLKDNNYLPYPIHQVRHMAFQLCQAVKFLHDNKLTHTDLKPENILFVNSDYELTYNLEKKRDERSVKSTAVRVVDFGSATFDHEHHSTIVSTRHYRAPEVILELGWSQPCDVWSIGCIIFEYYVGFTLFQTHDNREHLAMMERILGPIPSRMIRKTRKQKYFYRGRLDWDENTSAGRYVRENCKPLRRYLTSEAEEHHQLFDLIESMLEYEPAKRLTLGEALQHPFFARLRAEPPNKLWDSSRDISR
Cyclin-dependent kinase 4 (Homo sapiens), sequence (P11802 whole entry): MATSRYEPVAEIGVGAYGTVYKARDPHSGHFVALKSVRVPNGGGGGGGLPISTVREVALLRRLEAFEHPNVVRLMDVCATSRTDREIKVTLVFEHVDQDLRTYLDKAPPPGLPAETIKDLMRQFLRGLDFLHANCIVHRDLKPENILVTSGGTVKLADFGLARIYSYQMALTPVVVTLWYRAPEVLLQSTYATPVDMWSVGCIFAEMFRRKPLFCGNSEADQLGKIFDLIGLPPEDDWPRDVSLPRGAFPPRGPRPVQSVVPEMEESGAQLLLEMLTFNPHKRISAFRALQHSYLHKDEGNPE
Cyclin-dependent kinase 1 (Homo sapiens), sequence (P06493 whole entry, looked up): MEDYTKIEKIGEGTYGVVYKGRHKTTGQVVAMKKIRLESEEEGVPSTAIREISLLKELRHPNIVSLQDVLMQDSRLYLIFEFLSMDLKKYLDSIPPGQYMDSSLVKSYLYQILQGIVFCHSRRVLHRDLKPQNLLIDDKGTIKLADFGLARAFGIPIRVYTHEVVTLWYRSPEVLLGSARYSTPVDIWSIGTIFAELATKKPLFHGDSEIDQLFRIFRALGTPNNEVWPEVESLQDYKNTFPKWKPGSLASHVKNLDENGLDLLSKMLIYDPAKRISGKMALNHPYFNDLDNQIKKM

For `CCN1CCC(CC(=O)Nc2n[nH]c3nnc(-c4cccc(F)c4F)cc23)CC1`, the inhibition was -0.19% in [1]; -0.19% in [2]; 1.47% in assay [3]; 1.67% in assay [4]; 8.73% in assay [5]; 2.71% in [6]. The inhibition amounted to 13.8% in assay [7]; 1.12% in [8]; 7.61% in assay [9]; 0.16% in assay [10]; 2.37% in [11]; 5.41% in assay [12]. The inhibition is 32.5% in [13]; 1.05% in assay [14]; 7.07% in assay [15]; -1.17% in assay [16]; 17.4% in assay [17]; 5.35% in [18]. In addition, the inhibition in [19] was 29.9%; in assay [20] it was -0.51%.
Turning to `N#Cc1c(NC(=O)c2ccc(F)cc2)sc2c1CCCC2`, the inhibition in [1] is 0.5%; in assay [2], 0.26%; in assay [3] it was -1.32%; in assay [4] it was -0.03%; in assay [5] it was -0.31%; in assay [6], 0.4%. Also, the inhibition in [7] is -1.07%; in assay [8], 0.42%; in assay [9], 1.03%; in assay [10] it was 0.87%; in [11] it was -1.72%; in assay [12], 0.38%. Also, the inhibition in assay [13] was 1.59%; in [14], 0.42%; in assay [15], 0.28%; in assay [16], -1.23%; in assay [17], -0.13%; in assay [18], -1%. Further, the inhibition in assay [19] worked out at 1.4%; in [20] it was 0.44%.
`Cc1ccc2c(-c3ccnc(Nc4ccccc4)n3)c(-c3ccc(F)cc3)nn2n1`: the inhibition in assay [1] is 36.6%; in assay [2], 7.8%; in assay [3], 51.5%; in [4] it was -0.23%; in assay [5], 1.56%; in assay [6], 2.27%. Also, the inhibition in assay [7] was 0.79%; in assay [8], 2.35%; in assay [9], 5.57%; in assay [10] it was 2.45%; in [11] it was 2.55%; in [12], 6.51%. The inhibition in assay [13] amounted to 6.75%; in assay [14], 0.32%; in assay [15], 2.21%; in assay [16] it was 3.66%; in assay [17] it was 5.2%; in assay [18], 2.31%. Besides, the figures for the inhibition in assay [19] and in [20] were 2.23% and 1.04%, respectively.
`Nc1ncc(-c2cccc(S(N)(=O)=O)c2)c2scc(-c3ccc(F)c(Cl)c3)c12`: the inhibition in assay [1] was found to be 3.79%; in assay [2], 2.58%; in [3] it was 4.97%; in [4], 1.33%; in assay [5], 2.57%; in [6], 1.79%. In addition, the inhibition in assay [7] was 2.91%; in assay [8], 2.68%; in assay [9], 5.08%; in assay [10], -2.34%; in assay [11] it was -4.84%; in [12], 1.97%. The inhibition in assay [13] is 3.55%; in [14], 1.01%; in assay [15] it was 2.29%; in assay [16], -0.13%; in assay [17], 1.9%; in [18], 2.7%. The inhibition is -0.72% in assay [19] and 1.16% in assay [20].
Turning to `CNC(=O)c1cc(-c2ccc(F)cc2)cc(-c2ccc(S(=O)(=O)N3CCCC3)cc2)c1N`, the inhibition was 2.38% in [1]; 3.27% in [2]; 0.61% in assay [3]; -0.56% in assay [4]; 1.19% in [5]; 1% in assay [6]. Besides, the inhibition was 1.91% in assay [7]; 2.41% in assay [8]; 3.39% in assay [9]; -1.31% in assay [10]; -2.51% in assay [11]; 1.65% in [12]. Also, the inhibition in [13] was 2.17%; in assay [14], 0.12%; in [15], 1.55%; in assay [16], -2.1%; in [17] it was -3.59%; in assay [18] it was 1.77%. In addition, the figures for the inhibition in assay [19] and in [20] were 2.42% and 0.69%, respectively.
As for `CNC(=O)c1cncc(/C=C/c2ccccc2Cl)c1`, the inhibition in assay [1] was -0.77%; in [2] it was 0.25%; in assay [3], -0.89%; in assay [4], 0.47%; in [5] it was 3.2%; in [6] it was 0.6%. For the same compound, the inhibition in assay [7] was -0.73%; in assay [8], -0.47%; in assay [9], 0.52%; in [10] it was 0.31%; in [11], -0.07%; in assay [12], -1.43%. Further, the inhibition in assay [13] is -0.33%; in [14], 0.19%; in [15] it was 2%; in assay [16], 2.81%; in [17], -1.1%; in [18], -0.38%. In addition, the inhibition in [19] is 0.35%; in assay [20], -0.85%.
Regarding `CC(=O)Nc1cccc(C#Cc2cncnc2Nc2ccc(OCc3cccc(F)c3)c(Cl)c2)c1`, the inhibition was 2.49% in [1]; 2.41% in [2]; 1.12% in [3]; -0.4% in assay [4]; 0.31% in assay [5]; 0.72% in assay [6]. Besides, the inhibition was determined as 1.81% in assay [7]; 2% in assay [8]; 0.87% in assay [9]; 1.66% in assay [10]; 0.86% in [11]; 1.84% in [12]. Further, the inhibition in assay [13] was 1.74%; in assay [14], 0.82%; in assay [15], 0.21%; in assay [16] it was -0.8%; in assay [17], -0.16%; in assay [18], 2.3%. In addition, the inhibition in assay [19] is 1.56%; in [20], -0.12%.
In the case of `COc1cc(Nc2nccc(Nc3ccc4c(C)n[nH]c4c3)n2)cc(OC)c1OC`, the inhibition is 9.2% in [1]; 0.39% in [2]; -0.68% in assay [3]; 0.71% in assay [4]; 3.05% in assay [5]; 0.73% in assay [6]. Besides, the inhibition in assay [7] was 3.22%; in assay [8], 2.32%; in assay [9], 6.07%; in assay [10], 1.75%; in [11] it was 4.99%; in assay [12], 2.86%. Further, the inhibition in assay [13] came out at 3.18%; in assay [14], 1.21%; in assay [15] it was 2.36%; in assay [16] it was 1.52%; in assay [17], 3.31%; in [18], 1.62%. Moreover, the values for the inhibition in assay [19] and in assay [20] were 2.36% and 0.25%, respectively.
For the compound `Nc1nc(-c2cccc(Cl)c2)c(-c2ccc3ncccc3n2)s1`, the inhibition worked out at 13.7% in assay [1]; 6.72% in assay [2]; 24.7% in [3]; 0.61% in [4]; 2.18% in assay [5]; 1.23% in [6]. In addition, the inhibition is 0.95% in assay [7]; 3.69% in assay [8]; 4.47% in assay [9]; 2.24% in assay [10]; -3.18% in assay [11]; 1.67% in assay [12]. For the same compound, the inhibition in assay [13] is 1.92%; in assay [14] it was 0.34%; in [15], 0.13%; in assay [16], -7.38%; in assay [17], -2.65%; in assay [18], 2.6%. Besides, the inhibition in assay [19] was found to be 9.25%; in assay [20], 2.15%.
As to `CCc1nn2ncccc2c1-c1ccnc(NC2CC2)n1`, the inhibition was found to be 2.18% in assay [1]; 1.24% in [2]; 0.68% in assay [3]; 2.52% in assay [4]; 6.8% in [5]; 3.24% in assay [6]. The inhibition in assay [7] was 10.4%; in assay [8], 2.25%; in assay [9], 9.7%; in [10], -0.69%; in assay [11] it was 2.56%; in [12], 5.47%. The inhibition worked out at 17.6% in assay [13]; 0.79% in assay [14]; 6.84% in assay [15]; 0.16% in [16]; 10.1% in assay [17]; 0.1% in assay [18]. The inhibition worked out at 3.21% in assay [19] and 0.31% in [20].
Take `CCN(CC)S(=O)(=O)c1ccc(OC)c(Nc2ncc(-c3ccccc3)o2)c1`: the inhibition in assay [1] was -0.29%; in assay [2], -0.78%; in assay [3], 1.34%; in [4], 0.99%; in assay [5], 5.32%; in [6], 2.02%. Further, the inhibition was 5.22% in assay [7]; 3.09% in assay [8]; 3.61% in assay [9]; 1.42% in assay [10]; -0.01% in [11]; 1.62% in assay [12]. The inhibition in assay [13] came out at 2.74%; in assay [14], 0.99%; in assay [15], 2.21%; in assay [16], 5.19%; in [17], 2.95%; in [18], 4.15%. In addition, the inhibition is 40.3% in assay [19] and 0.64% in assay [20].
As to `Fc1ccc(-c2nn3ccccc3c2-c2ccncc2)cc1`, the inhibition in assay [1] was 7.48%; in [2], 0.7%; in assay [3], 15.1%; in [4], 0.74%; in assay [5] it was 1.96%; in assay [6] it was 2.05%. In addition, the inhibition is 2.06% in assay [7]; 1.19% in assay [8]; 2.02% in assay [9]; 0.78% in assay [10]; -1.11% in [11]; 1.37% in [12]. Further, the inhibition is 2.18% in assay [13]; 0.46% in assay [14]; 0.96% in [15]; -1.88% in assay [16]; 2.7% in [17]; 0.24% in [18]. Besides, the inhibition came to 1.47% in assay [19] and 0.63% in assay [20].
Take `NC(=O)c1sc(-n2cnc3ccc(C(F)(F)F)cc32)cc1OCc1ccccc1Br`: the inhibition was 4.58% in [1]; 1.35% in assay [2]; 2.37% in [3]; -0.53% in assay [4]; 1.01% in assay [5]; 1.25% in [6]. In addition, the inhibition was 1.52% in assay [7]; 1.94% in assay [8]; 3.25% in [9]; 1.2% in assay [10]; -2.34% in assay [11]; 1.68% in assay [12]. For the same compound, the inhibition in assay [13] is 2.94%; in assay [14], -0.39%; in assay [15], -0.71%; in assay [16], -0.29%; in assay [17], 1.76%; in [18], 3.14%. Also, the inhibition in assay [19] stood at 27.6%; in assay [20], 2.31%.
In the case of `COc1ccc(-c2cc3c(N)ncnc3o2)cc1`, the inhibition in assay [1] was -0.54%; in assay [2], -0.97%; in [3], 0.61%; in assay [4] it was 2.33%; in assay [5], 6.06%; in assay [6], 1.51%. The inhibition in assay [7] came to 2.69%; in [8], 1.72%; in [9], 5.09%; in [10] it was 0.47%; in [11], 1.68%; in assay [12], 0.18%. Besides, the inhibition is 3.35% in [13]; 1.53% in [14]; 5.3% in assay [15]; -1.4% in [16]; 2.82% in assay [17]; 0.46% in assay [18]. The inhibition in assay [19] is 2.78%; in assay [20], 0.59%.

The values are drawn from ChEMBL document CHEMBL1961873, “Compounds: GSK PKIS; Assays: Nanosyn kinase panel” (2012).
